Assay [1] deals with DLD1. The assay can be described thus: cell viability (CellTiter-Glo) relative to plate median (fraction of plate median); higher = more viable cells. The settings on record: 5 µM; treatment time 24 h; reporter: 7TFP. Summed up:
(§1)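 Cells were seeded in 384-well plates; these were colorectal cancer lines stably transduced with lentiviral 7TFP or TCF4/Wnt firefly luciferase reporters. After 24 h, library compounds went in at a final 5 µM, and exposure lasted 24 h. Parallel plates were then read for firefly luciferase or CellTiterGlo luminescence, each well normalised to its plate median, with two independent replicates averaged.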
A general note: In ATP-based viability assays light output follows the ATP content of the culture.

In the next assay the test system is HCT116. The assay is described as above. To be noted: 5 µM; treatment time 24 h; reporter: TCF4/Wnt. The gist of the method: as §1
Assay [2] relates to SW480. The description is as above. The settings on record: 5 µM; treatment time 24 h; reporter: 7TFP. The gist of the method: as §1
The subject of assay [3] is DLD1. The assay can be described thus: TCF/Wnt firefly luciferase reporter signal relative to plate median (fraction of plate median); higher = higher Wnt reporter signal. To be noted: 5 µM; treatment time 24 h; reporter: 7TFP. The gist of the method: as §1
(Reporter assays use an easily measured gene product as a stand-in for the process of interest.)

The subject of assay [4] is SW480. The description is as above. The settings on record: 5 µM; treatment time 24 h; reporter: 7TFP. Summed up:
as §1

The record followed here is the supplement of paper PMC6522484.

± gives the standard deviation of the averaged measurements.

For `CC[C@H](C)C(=O)O[C@H]1C[C@H](O)C=C2C=C[C@H](C)[C@H](CC[C@@H](O)C[C@@H](O)CC(=O)O)[C@H]21`, the cell viability in the assay on DLD1 [1] came to 1.03 ± 0.014; in the assay with HCT116 it was 1.02 ± 0.028; with SW480 [2], 0.989 ± 0.0028. Also, the results for the “TCF/Wnt firefly luciferase reporter signal” value in the assay with DLD1 [3] and in the assay with SW480 [4] were 1.04 ± 0.076 and 0.928 ± 0.16, respectively.
Taken in the same sequence, the figures for `CCC(=O)O[C@H]1CC[C@H]2[C@@H]3CCc4cc(O)ccc4[C@H]3CC[C@]12C` were 1.01 ± 0.023, 1 ± 0.16, 1.02 ± 0.014, 0.888 ± 0.11 and 0.994 ± 0.052.
Taken in the same sequence, the figures for `CC(=O)[C@H]1CC[C@H]2[C@@H]3CCC4=CC(=O)CC[C@]4(C)[C@H]3CC[C@]12C` were 1.01 ± 0.078, 1.02 ± 0.12, 0.992 ± 0.025, 0.979 ± 0.03 and 1.04 ± 0.028.
For `NC(=O)c1cccc(N)c1`, the cell viability with DLD1 [1] is 0.983 ± 0.039; in the assay on HCT116 it was 1.01 ± 0.062; with SW480 [2] it was 0.9685 ± 0.0035. For the same compound, the “TCF/Wnt firefly luciferase reporter signal” value in the assay on DLD1 [3] was found to be 0.959 ± 0.13; in the assay with SW480 [4], 0.853 ± 0.09.
In the case of `CO[C@H]1[C@H](O)[C@@H](O)[C@H](O)[C@H](O)[C@H]1O`, the cell viability is 0.981 ± 0.018 in the assay with DLD1 [1], 0.953 ± 0.026 in the assay with HCT116 and 1.03 ± 0.014 with SW480 [2]. The “TCF/Wnt firefly luciferase reporter signal” value was 1.11 ± 0.13 in the assay with DLD1 [3] and 1.1 ± 0.092 in the assay with SW480 [4].
Taken in the same sequence, the figures for `Cc1cc(CC(=O)O)n(C)c1C(=O)c1ccc(Cl)cc1` were 1.07 ± 0.035, 0.999 ± 0.03, 1.05, 1.12 ± 0.24 and 0.97 ± 0.13.
`CC1(C)CC[C@]2(C(=O)O)CC[C@]3(C)C(=CC[C@@H]4[C@@]5(C)CC[C@H](O)C(C)(C)[C@@H]5[C@H](O)C[C@]43C)[C@@H]2C1`: the values for the cell viability with DLD1 [1], in the assay on HCT116 and in the assay with SW480 [2] were 0.946 ± 0.076, 0.955 ± 0.092 and 0.992 ± 0.026, respectively. In addition, the “TCF/Wnt firefly luciferase reporter signal” value amounted to 0.952 ± 0.018 in the assay with DLD1 [3] and 1.04 ± 0.057 in the assay with SW480 [4].
Taken in the same sequence, the figures for `CC(C)c1c(O)ccc2c1CC[C@H]1[C@@](C)(CO)CCC[C@]21C` were 1.07 ± 0.057, 1.03 ± 0.15, 1.1 ± 0.085, 1.06 ± 0.19 and 1.04 ± 0.021.
Consider `O=C(/C=C/c1ccc(O)cc1)c1ccc(O)cc1O`, for which the cell viability with DLD1 [1] amounted to 0.97 ± 0.012; with HCT116, 1.03 ± 0.08; with SW480 [2] it was 0.968 ± 0.0099. Further, the figures for the “TCF/Wnt firefly luciferase reporter signal” value in the assay with DLD1 [3] and with SW480 [4] were 1 ± 0.15 and 0.862 ± 0.076, respectively.
`C1CCN2C[C@@H]3C[C@H](CN4CCCC[C@@H]34)[C@H]2C1`: the cell viability in the assay on DLD1 [1] came out at 0.938 ± 0.076; in the assay on HCT116, 0.9855 ± 0.0064; in the assay on SW480 [2], 0.93 ± 0.035. Moreover, the “TCF/Wnt firefly luciferase reporter signal” value was determined as 0.883 ± 0.072 in the assay on DLD1 [3] and 0.979 ± 0.03 with SW480 [4].
As for `COc1cc([C@@H]2c3cc4c(cc3[C@@H](O[C@@H]3O[C@@H]5CO[C@@H](C)O[C@H]5[C@H](O)[C@H]3O)[C@H]3COC(=O)[C@H]23)OCO4)cc(OC)c1O`, the cell viability in the assay on DLD1 [1] amounted to 1.03 ± 0.028; in the assay with HCT116, 0.895 ± 0.12; in the assay on SW480 [2], 1.03 ± 0.042. Also, the “TCF/Wnt firefly luciferase reporter signal” value in the assay on DLD1 [3] came to 0.815 ± 0.14; in the assay with SW480 [4] it was 0.879 ± 0.12.
Taken in the same sequence, the figures for `Nc1nc2c(ncn2[C@@H]2O[C@H](CO)[C@@H](O)[C@H]2O)c(=O)[nH]1` [Guanosin] were 0.915 ± 0.033, 0.934 ± 0.044, 0.903 ± 0.023, 0.927 ± 0.019 and 0.88 ± 0.014.
`Nc1ccc(S(=O)(=O)Nc2nccs2)cc1`: the cell viability came out at 1.01 ± 0.031 with DLD1 [1], 0.911 ± 0.028 in the assay on HCT116 and 1.065 ± 0.0071 in the assay on SW480 [2]. In addition, the figures for the “TCF/Wnt firefly luciferase reporter signal” value in the assay on DLD1 [3] and with SW480 [4] were 0.999 ± 0.072 and 1.055 ± 0.0071, respectively.
In the same order, the values of `CC(C)CC1NC(=O)C(NC(=O)c2ncccc2O)C(C)OC(=O)C(c2ccccc2)N(C)C(=O)C(C)NC(=O)C(C(C)C(C)C)N(C)C(=O)CN(C)C(=O)C2CCCN2C1=O` (single isomer, unassigned; isomere) [Neoviridogrisein II (Isomere)] are 0.904 ± 0.024, 0.991 ± 0.07, 1.02 ± 0.03, 0.918 ± 0.1 and 0.937 ± 0.02.
